# From PubChem BioAssay
# Rows were chosen to be rich in hits. Some 8% of all compounds tested hit in one or more screens of this group.
# MARV entry inh: Marburg virus entry inhibition. Marburg virus pseudotyped entry inhibition, cell reporter. Potency, µM (series often up to 37.8 µM), without a hit: at the highest dose activity change, negative = inhibition, most hits filed as inhibitors. hit rate 1.8% among 300,000. AID 540276; calls by dose curve; tested in HEK293 cells; also: potency is read from the fitted curve at half-maximal effect; % is scaled to controls: 0 for no effect and ±100 for the full control effect
# HCV inh: inhibitors of hepatitis C virus infection. Potency, µM (top dose mostly 41.8 µM), for the others: top-dose activity change, negative = inhibition, usual class: inhibitors. hit rate 3.4% among 340,000. Huh7.5.1 HCVcc-Cre infection, luciferase reporter, 44 h. AID 651820; active = well fitted inhibition curve with a large enough effect; inconclusive = small, poorly fitted or top-dose-only effect, or another doubt; inactive = no such curve, though single readings can be large or run the other way; also: potency is read from the fitted curve at half-maximal effect; % is scaled to controls: 0 for no effect and ±100 for the full control effect
#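 HCVcc-Cre virus at an moi near 0.5 was added right after compound to cells cultured 4 h from seeding (1,000 cells/well). Luciferase activity was determined 44 h later, 15 min after substrate addition at RT.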
# SARS PLpro yeast-1: blocks SARS-CoV papain-like protease in a yeast assay | S. cerevisiae expressing SARS-CoV PLpro, growth rescue | Potency, µM (titrated, usually from 32.9 µM), inactives show top-dose activity, positive = growth rescue, usual class: activators | hit rate 0.19% among 330,000 | AID 485353; calls by dose curve; also: potency is read from the fitted curve at half-maximal effect; 0% is about no effect; nearly all actives have a fitted effect of over 55% in size
# FMDV antiviral: foot and mouth disease virus antiviral activity; FMDV antiviral cell-based qHTS; Potency, µM (titrated, usually from 57.9 µM), without a hit: at the highest dose activity change, negative = inhibition, hits mostly inhibitors; hit rate 1.2% among 410,000; AID 1159524; calls by dose curve; tested in HEK293T cells; also: read-out not given here; potency is read from the fitted curve at half-maximal effect; % is scaled to controls: 0 for no effect and ±100 for the full control effect; nearly all actives have a fitted effect of over 45% in size
# Lassa entry inh: inhibitors of Lassa virus binding or cell entry; Lassa virus pseudotype entry inhibition, cell reporter; hit rate 1.2% among 300,000; Potency, µM (titrated, usually from 37.9 µM), for the others: top-dose activity change, negative = inhibition, most hits filed as inhibitors; AID 540256; calls by dose curve; tested in HEK293 cells; also: potency is read from the fitted curve at half-maximal effect; % is scaled to controls: 0 for no effect and ±100 for the full control effect; nearly all actives have a fitted effect of over 50% in size
# HCMV inh: blocks human cytomegalovirus replication. HFF cells, HCMV-luciferase reporter, 72 h; active compounds read low. activity change, negative = inhibition, % at 57.5 µM. hit rate 4.5% among 410,000; in the data active = activity change below about -60%; inconclusive = no clear call, values can overlap the other calls; inactive = above about -39%; also: % is scaled to controls: 0 for no effect and ±100 for the full control effect
#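 Inhibition of viral replication was scored as loss of reporter luminescence in HFFs infected with HCMV-luciferase (MOI 1 PFU/cell) for 72 h; compounds tested at 2 doses, normalized to buffer and Salinomycin controls.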
# SARS PLpro yeast-2: Rescues yeast growth by inhibiting SARS-CoV PLpro | AID 652038 | shares compounds with SARS PLpro yeast-1 | yeast expressing SARS-CoV PLpro, growth phenotype rescue | hit rate 19% among 1,000 | calls only; call rule not given here
# * hit, by the source's call; i = inactive; u = inconclusive; x = not tested or not shown; + = active, no number; [ ] = another dose, or the depositor's remark.
SMILES,MARV entry inh,HCV inh,SARS PLpro yeast-1,FMDV antiviral,Lassa entry inh,HCMV inh,SARS PLpro yeast-2
O=C1/C(=C/C=C/c2ccco2)SC(=S)N1c1ccc(O)cc1,x,-7.2%,-7.7%,7.1%,x,-2.5,x
CCN(CC)CCNC(=O)CCn1c(=O)c2cccn2c2cccnc21,x,x,x,0.1%,3.7%[46.1 µM],1.0,x
CC1CCCCC12NC(=O)N(CC(=O)OCc1ccccc1Cl)C2=O (centres undefined),-15.0%,-8.1%,0.3%,u,-17.9%[46.1 µM],-7.5,x
C[C@H](N)C(=O)OC(C)(C)Cc1ccc(Cl)cc1,-14.3%,x,x,x,x,x,x
Cc1cc(C)n2c(Nc3ccc(C(C)C)cc3)c(-c3ccsc3)nc2n1,u,x,x,17.1%,-13.1%[46.1 µM],17.9,x
COc1nc(Nc2ccc(C(C)C)cc2)nc(OC)n1,-9.6%,u,u,9.2%,u,-15.6,i
O=C1CN(C(=O)CSc2nc3ccccc3c(=O)n2CC2CCCO2)c2ccccc2N1 (centres undefined),x,-18.7%,1.1%,u,x,-32.9,x
Cc1ccc(/C=C/C(=O)OCC(=O)Nc2cccc(S(=O)(=O)N(C)C)c2)o1,u,-1.0%,3.16µM*,0.0%,-4.4%,-29.5,i
O=C(/C=C/c1ccccc1)N1CCN(S(=O)(=O)c2ccc(F)cc2)CC1,u,12.4%,0.3%,-18.5%,5.4%,-11.8,x
CCCNC(=O)c1ccc(Cn2c(=S)[nH]c3c([nH]c4ccc(OC)cc43)c2=O)cc1,u,-3.2%,14.1µM*,-1.5%,1.8%,-0.6,i
O=C(CCCOc1ccc(Cl)cc1Cl)N/N=C/c1ccccc1O,u,u,u,-16.7%,u,-103.7*,i
O=C(Nc1nc(-c2ccccn2)cs1)C1COc2ccccc2O1 (centres undefined),x,35.5µM*,u,-18.3%,x,-83.5*,+
CC(=O)c1ccc(N2CCN(c3ncnc4c3cnn4C)CC2)cc1,x,x,x,u,17.7%[46.1 µM],13.3,x
CN1/C(=C\C(=S)NC(=O)c2ccccc2Cl)C(C)(C)c2ccccc21,u,u,u,-14.1%,5.7%,-83.8*,+
COc1ccc(N(CC(=O)Nc2nccs2)S(=O)(=O)c2c(C)nn(C)c2C)cc1,x,-2.1%,u,-2.4%,x,-23.0,i
COc1ccc(NC(=O)C(=O)NCCc2ccc(OC)c(OC)c2)c(OC)c1,x,x,x,-1.8%,-5.3%[46.1 µM],2.3,x
NC(=S)NN=C1C2CC3CC(C2)CC1C3,-19.8%[46.1 µM],-6.0%,u,-2.5%,-14.8%[46.1 µM],u,i
Cn1c(Cc2ccccc2)nc2cnc(Nc3cccc(C(F)(F)F)c3)cc21,x,x,x,x,x,13.7,x
COc1cc(/C=C2/SC(=O)NC2=O)ccc1Oc1ccc([N+](=O)[O-])cc1[N+](=O)[O-],0.8%,-7.4%,-0.9%,u,x,-35.2,x
O=C(C1CC1)N1CCN(c2nc3ccc(F)cc3s2)CC1,x,x,x,19.1%,10.1%[46.1 µM],25.5,x
CC(=O)OC[C@H]1O[C@@H](ON=C(C)CCC(=O)OC[C@H]2O[C@H](C#Cc3ccccc3)C=C[C@H]2Oc2ccc(C)cc2)[C@H](OC(C)=O)[C@@H](OC(C)=O)[C@H]1OC(C)=O,9.2%[14.2 µM],x,x,x,x,x,x
COc1ccc(C)cc1NC(=O)c1cc2ccccc2cc1OCC(=O)NCc1ccco1,-8.4%,u,3.55µM*,-21.7%,1.5%,45.2,+
CCCC(C(=O)O)N1C(=O)/C(=C/c2cccn2C)SC1=S (centres undefined),4.2%,8.2%,u,0.4%,-8.1%,-38.7,i
O=C(NCCc1ccc(Cl)cc1)c1c2c(nc3ccccc13)C(=O)N(C1CCCCC1)C2,x,x,x,-16.1%,0.8%[46.1 µM],13.1,x
CNC(=O)c1ccc(NC(=O)COc2ccc(-c3nn(C)c(=O)c4ccccc34)cc2)cc1,u,x,x,-18.9%,-17.1%[46.1 µM],-5.1,x
SMILES,MARV entry inh,HCV inh,SARS PLpro yeast-1,FMDV antiviral,Lassa entry inh,HCMV inh,SARS PLpro yeast-2
Cc1c(C(=O)N2CCN(S(=O)(=O)c3ccc(F)cc3)CC2)oc2ccccc12,-19.4%,-7.7%,u,-11.7%,2.6%,-31.5,i
O=[N+]([O-])c1cccc(-c2ccc(/C=N/NC(=S)Nc3ccccc3)o2)c1,-5.8%,-14.5%,u,-5.7%,-4.2%,-28.5,+
CCN(CC)c1ccc(/C=N/Nc2nc3ccccc3[nH]2)c(O)c1,3.98µM*,5.62µM*,10µM*,-26.0%,6.31µM*,-98.2*,+
Cc1cc(C)c(S(=O)(=O)NCCc2sc(-c3cccnc3)nc2C)c(C)c1,x,x,x,46.8%,12.1%[46.1 µM],-22.5,x
COc1ccc(NC(=O)c2cc(OC)c(OC)c(OC)c2)cc1S(=O)(=O)N1CCCCC1,-16.6%[46.1 µM],u,-1.9%,u,u,122.4,x
COCc1cc(C2C(C(=O)c3ccco3)=C(O)C(=O)N2CCOCCO)ccc1O (centres undefined),11.4%,u,2.82µM*,-9.6%,2.4%,-3.2,i
COC(=O)C1=C(C)N(Cc2ccccc2)C(=O)NC1c1ccccc1 (centres undefined),u,x,x,x,-19.9%[14.3 µM],x,x
COc1ccc2oc(C(=O)OCC(=O)N(C)CC(=O)Nc3ccc(F)cc3)c(C)c2c1,0.3%[46.1 µM],-17.2%,u,-0.2%,29.1%,-10.8,i
CCC(C)N(C(=O)CSc1nc2ccc(OC)cc2[nH]1)C1CCS(=O)(=O)C1 (centres undefined),12.2%,4.9%,6.9%,-14.0%,9.2%,-16.5,x
Cc1ccc(O[C@@H]2[C@H](O)CO[C@@H]2/C=C/C#Cc2ccc(C(C)(C)C)cc2)cc1,-34.7%[14.2 µM],x,x,x,x,x,x
Brc1ccc(OCc2nc(-c3ccccn3)n[nH]2)cc1,-25.9%,u,u,-1.5%,-26.7%,58.2,+
Cc1ccc(NC(=O)CSc2nc3ccc(Br)cc3[nH]2)c(C)c1,-20.6%[46.1 µM],x,x,1.7%,10.7%[46.1 µM],-29.1,x
COC(=O)c1ccc(OC(=O)c2cccnc2)cc1,9.7%,4.9%,15.8µM*,-7.4%,0.1%,30.1,u
CN(Cc1ccccc1)C(=O)CSc1nc(-c2ccc(F)cc2)cc(C(F)(F)F)n1,u,x,x,-27.6%,-12.2%[46.1 µM],-17.4,x
Cc1nc2cc(NC(=O)[C@@H]3C[C@@H](Sc4ccccn4)CN3Cc3cccc(F)c3)ccc2s1,x,x,x,5.3%,x,x,x
CCCCOc1ccc(C(=O)NCC(=O)NC2CC2)cc1,22.4%,13.5%,11.2µM*,5.1%,-6.5%,-15.6,i
Cc1ccc2[nH]c(=O)c(C3C(C#N)=C(N)Oc4c3ccc3cccnc43)cc2c1 (centres undefined),u,10µM*,12.6µM*,u,u,-92.0*,+
C(=N\Nc1nncc2ccccc12)/c1ccccn1,u,3.16µM*,12.6µM*,u,1.12µM*,-97.7*,i
